# Target: SLC29A3
# Test: pooled miR-30 sensor sort-seq; sequence = guide strand
# Conditions: shRNA
# Further: reference of the scale not given here.
row,Sequence,sensor-assay potency score (higher = more potent)
1,TTGAACATCCAGTACTCCTTGG,-0.255
2,TTGAACTGTGCTGAAAGTCGTC,0.651
3,TTACAGAGCACGAAGAGGGGGA,0.172

# Target: SLC2A14
# Test: as above
# Conditions: shRNA
row,Sequence,sensor-assay potency score (higher = more potent)
1,TGATTCTTTAATAACAAAGAAA,-1.69
2,TTTATGATCGTCTCAGGAGCAT,-0.333
3,TCAGCATTTCAACTGACTCAGC,-0.914
4,TTATGATCGTCTCAGGAGCATT,-1.97
5,TCCCAGATCTATCTGCACCGTG,-0.88
6,TAAATAGTAAGCAGCAGAGGGG,-1.17
7,TTAACAAAGAGTCCGACGGAAA,-1.6
8,TAGTGATTCTTTAATAACAAAG,-1.67
9,TTCGTGAGCAGCACCTCAGAGG,-0.817
10,AATTCCAATAACTATGCCCAGC,-1.73
11,TTACACAGTCCCATAAGGCAGC,-0.403
12,ATAAATTCCTTTATGATCGTCT,0.823

# Target: SLC2A3
# Test: as above
# Conditions: shRNA
row,Sequence,sensor-assay potency score (higher = more potent)
1,TTTGAAGAAGGTAAAAGCCAAG,-1.07
2,TCTGCTTAGCATTCTCCTCTTC,0.0393
3,TTGTAGGATAGCAGGAAGGATG,-1.65
4,TTGACGAAGAGTCCGACGGAAA,-1.44
5,TTATGATCTTCTCAGGAGCATT,-1.71
6,TAGCTACTTTACACAGTCCCAT,-0.496
7,TTCCAGATCTATCTGCACCGTG,0.283
8,TTAGCTACTTTACACAGTCCCA,-1.12
9,TTATCCTTTAATAACAAAGAAA,-1.62
10,TTCTTTTCTGTTAATGAGCAAA,-1.47
11,TTACACAGTCCCATAAAGCAGC,-0.688
12,TAGGATAGCAGGAAGGATGGTA,0.643

# Target: SLC2A7
# Test: as above
# Conditions: shRNA
row,Sequence,sensor-assay potency score (higher = more potent)
1,TTCATCTCCTTTCTGAATCAGG,-0.693
2,TAGTAGTTGATCGCATTGATGC,-1.14
3,TCTGCCGCAGCTATCAACCAGC,-0.668
4,TTCTGAATCAGGGAGTAGCGGG,-1.43
5,TTGAAGACCTTGTGCGGCGTGT,-0.139
6,TTTATCTCCACAAATGTTTTGC,0.129
7,TTACATATTGGGAGTGAGCGGC,-0.256
8,TAGTTGATCGCATTGATGCCCG,-0.411
9,TGACTTGAAGACCTTGTGCGGC,-0.691
10,TAAATCGCAGTGAGGAGGCAGA,-0.695
11,TTTCGTTGTAAAATGACTTGAA,0.429
12,TTTCTCTTGGCAAAAATGCGGT,-0.876
